Assay results as given in PubChem BioAssay (NCI).
Where “and” joins values, the source holds several entries; their conditions need not be identical. Equal entries are not always repeated. This is part of a sample that, as a whole, favours compounds with a hit. Of some 83,000 tested, about 20% had one in any assay.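 Note: values are percent growth. 100 is the growth of untreated cells, values between 100 and 0 indicate rising inhibition; between -100 and 0 indicates cell death.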 A structure can be active in one record and inactive in another. Calls of active or inactive are those of the source. Rule for the calls: active = growth percent below 10; inactive = the rest.

Legend:
Test in all cases: NCI-60 one-dose screen, 48 h (100 = growth as untreated, 0 = no growth, -100 = all killed)
SR leukemia = test system: SR leukemia
RPMI-8226 leukemia = test system: RPMI-8226 leukemia
OVCAR-8 ovarian = test system: OVCAR-8 ovarian
OVCAR-5 ovarian = test system: OVCAR-5 ovarian
OVCAR-4 ovarian = test system: OVCAR-4 ovarian
SK-OV-3 ovarian = test system: SK-OV-3 ovarian
IGROV1 ovarian = test system: IGROV1 ovarian
OVCAR-3 ovarian = test system: OVCAR-3 ovarian
HS 578T breast = test system: HS 578T breast
NCI/ADR-RES ovarian = details: 10 µM unless noted

Measured: growth

CC1=C(/C=C/C(C)=C/C=C/C(C)=C/C=N/NC(=S)NC(=S)N/N=C/C=C(C)/C=C/C=C(C)/C=C/C2=C(C)CCCC2(C)C)C(C)(C)CCC1
inactive: SK-OV-3 ovarian; 10 µM unless noted 57.5%
23.6% (inactive) and 1.02% (active): SR leukemia; 10 µM unless noted
17% (inactive) and -0.538% (active): OVCAR-4 ovarian; 10 µM unless noted
active: RPMI-8226 leukemia; 10 µM unless noted -2.02% and -32.7% | OVCAR-8 ovarian; 10 µM unless noted -12.5% and -74.8% | OVCAR-5 ovarian; 10 µM unless noted -48.3% and -77.7% | IGROV1 ovarian; 10 µM unless noted -34.8% and -39.5% | OVCAR-3 ovarian; 10 µM unless noted -74.5% and -99.4%

CC#C[C@]1(O)CC[C@H]2[C@@H]3CCC4=CC(=O)CCC4=C3[C@@H](c3ccc4c(c3)OCO4)C[C@@]21C
inactive: SR leukemia; 10 µM 60.8% | RPMI-8226 leukemia; 10 µM 69.6% | OVCAR-8 ovarian; 10 µM 81.6% | OVCAR-5 ovarian; 10 µM 109% | OVCAR-5 ovarian; 100 µM 14.3% | OVCAR-4 ovarian; 10 µM 80.9% | SK-OV-3 ovarian; 10 µM 87.8% | IGROV1 ovarian; 10 µM 86.1% | OVCAR-3 ovarian; 10 µM 78% | HS 578T breast; 10 µM 79%
active: SR leukemia; 100 µM -20.8% | RPMI-8226 leukemia; 100 µM -35% | OVCAR-8 ovarian; 100 µM -13.6% | OVCAR-4 ovarian; 100 µM 8.93% | SK-OV-3 ovarian; 100 µM -5.43% | IGROV1 ovarian; 100 µM 2.61% | OVCAR-3 ovarian; 100 µM -40.2% | HS 578T breast; 100 µM 0.161%

O=S1(=O)CC(Br)C(Br)C1 (centres undefined)
inactive: SR leukemia; 10 µM unless noted 53.6% | RPMI-8226 leukemia; 10 µM unless noted 85.5% and 82.5% | OVCAR-8 ovarian; 10 µM unless noted 62.7% and 88.9% | OVCAR-5 ovarian; 10 µM unless noted 96.4% and 108% | OVCAR-4 ovarian; 10 µM unless noted 63.1% and 96% | SK-OV-3 ovarian; 10 µM unless noted 105% and 110% | IGROV1 ovarian; 10 µM unless noted 90.1% and 59% | OVCAR-3 ovarian; 10 µM unless noted 50.3% and 75.7% | HS 578T breast; 10 µM unless noted 91.4% and 89.7%

Cc1ccc(S(=O)(=O)NCN2C(=O)c3ccccc3C2=O)cc1
inactive: SR leukemia; 10 µM unless noted 101% | RPMI-8226 leukemia; 10 µM unless noted 103% | OVCAR-8 ovarian; 10 µM unless noted 108% | OVCAR-5 ovarian; 10 µM unless noted 110% | OVCAR-4 ovarian; 10 µM unless noted 96.7% | SK-OV-3 ovarian; 10 µM unless noted 98.4% | IGROV1 ovarian; 10 µM unless noted 107% | OVCAR-3 ovarian; 10 µM unless noted 113% | HS 578T breast; 10 µM unless noted 108%

CC1=CCC2CC1C2(C)C (centres undefined)
inactive: SR leukemia; 10 µM unless noted 96.9% and 91.4% | RPMI-8226 leukemia; 10 µM unless noted 137% and 120% | OVCAR-8 ovarian; 10 µM unless noted 97.7% and 95.8% | OVCAR-5 ovarian; 10 µM unless noted 80.1% and 74.2% | OVCAR-4 ovarian; 10 µM unless noted 112% and 109% | SK-OV-3 ovarian; 10 µM unless noted 114% and 99% | IGROV1 ovarian; 10 µM unless noted 35.4% | OVCAR-3 ovarian; 10 µM unless noted 89.2% and 95.1% | HS 578T breast; 10 µM unless noted 81.8% | NCI/ADR-RES ovarian 102% and 81.8%

O=C(CCl)c1ccc2c(c1)Nc1ccccc1S2
inactive: RPMI-8226 leukemia; 10 µM unless noted 63.4% and 52.1% | OVCAR-8 ovarian; 10 µM unless noted 95.1% and 88.7% | OVCAR-5 ovarian; 10 µM unless noted 105% and 117% | OVCAR-4 ovarian; 10 µM unless noted 90.1% and 83.4% | SK-OV-3 ovarian; 10 µM unless noted 100% and 99.3% | IGROV1 ovarian; 10 µM unless noted 104% and 93.3% | OVCAR-3 ovarian; 10 µM unless noted 96.8% and 71.6% | HS 578T breast; 10 µM unless noted 93% and 106% | NCI/ADR-RES ovarian 94.7% and 95.9%
13.6% (inactive) and 6.19% (active): SR leukemia; 10 µM unless noted

Cc1cccc(/C=C\C(=O)c2ccccc2)c1
inactive: RPMI-8226 leukemia; 10 µM unless noted 26% | OVCAR-8 ovarian; 10 µM unless noted 93.9% and 101% | OVCAR-5 ovarian; 10 µM unless noted 104% and 103% | OVCAR-4 ovarian; 10 µM unless noted 93.3% and 113% | SK-OV-3 ovarian; 10 µM unless noted 101% | IGROV1 ovarian; 10 µM unless noted 91.6% | OVCAR-3 ovarian; 10 µM unless noted 98.8% and 101% | HS 578T breast; 10 µM unless noted 112% and 104% | NCI/ADR-RES ovarian 97% and 101%
42.8% (inactive) and -0.91% (active): SR leukemia; 10 µM unless noted

CCOC(=O)c1c(C)oc(C)c(C(=O)OCC)c1=O
inactive: SR leukemia; 10 µM unless noted 118% and 85% | RPMI-8226 leukemia; 10 µM unless noted 85.9% and 94.5% | OVCAR-8 ovarian; 10 µM unless noted 104% and 102% | OVCAR-5 ovarian; 10 µM unless noted 114% | OVCAR-4 ovarian; 10 µM unless noted 105% and 94.6% | SK-OV-3 ovarian; 10 µM unless noted 97.8% and 95.3% | IGROV1 ovarian; 10 µM unless noted 114% and 94.7% | OVCAR-3 ovarian; 10 µM unless noted 105% and 127% | HS 578T breast; 10 µM unless noted 109% | NCI/ADR-RES ovarian 108%

C/C(=N\NC(=O)c1ccncc1)c1ccccc1O
inactive: SR leukemia; 10 µM unless noted 17.7% and 16% | RPMI-8226 leukemia; 10 µM unless noted 38.2% | OVCAR-8 ovarian; 10 µM unless noted 37.1% and 10.9% | OVCAR-5 ovarian; 10 µM unless noted 48.2% and 51% | OVCAR-4 ovarian; 10 µM unless noted 20% and 22.5% | SK-OV-3 ovarian; 10 µM unless noted 45.6% and 38.4% | IGROV1 ovarian; 10 µM unless noted 32.1% and 19.1% | OVCAR-3 ovarian; 10 µM unless noted 20.3% and 12.6% | HS 578T breast; 10 µM unless noted 76.1% | NCI/ADR-RES ovarian 18% and 16.9%

O=[N+]([O-])c1ccc(-n2[nH]nnc2=S)cc1
inactive: SR leukemia; 10 µM unless noted 92.1% | RPMI-8226 leukemia; 10 µM unless noted 102% | OVCAR-8 ovarian; 10 µM unless noted 107% | OVCAR-5 ovarian; 10 µM unless noted 102% | OVCAR-4 ovarian; 10 µM unless noted 92% | SK-OV-3 ovarian; 10 µM unless noted 103% | IGROV1 ovarian; 10 µM unless noted 91.3% | OVCAR-3 ovarian; 10 µM unless noted 110% | HS 578T breast; 10 µM unless noted 104% | NCI/ADR-RES ovarian 106%

COc1cc(NS(C)(=O)=O)ccc1Nc1c2ccccc2nc2c(C)cccc12
5.9% (active) and 11.9% (inactive): SK-OV-3 ovarian; 10 µM unless noted
2.93% (active) and 14.4% (inactive): IGROV1 ovarian; 10 µM unless noted
-57% (active) and 24.6% (inactive): OVCAR-3 ovarian; 10 µM unless noted
inactive: OVCAR-4 ovarian; 10 µM unless noted 42.9% and 62.8% | HS 578T breast; 10 µM unless noted 32.7% and 43% | NCI/ADR-RES ovarian 27.7% and 40.4%
active: SR leukemia; 10 µM unless noted 4.23% and -21.5% | RPMI-8226 leukemia; 10 µM unless noted -36.4% and -21.4% | OVCAR-8 ovarian; 10 µM unless noted 0.169% and 1.18% | OVCAR-5 ovarian; 10 µM unless noted 4.75% and 8.59%

Nc1ccccc1Nc1ccccc1
inactive: SR leukemia; 10 µM unless noted 68.2% and 72.1% | RPMI-8226 leukemia; 10 µM unless noted 42.3% and 29.1% | OVCAR-8 ovarian; 10 µM unless noted 95.7% and 92.3% | OVCAR-5 ovarian; 10 µM unless noted 129% and 115% | OVCAR-4 ovarian; 10 µM unless noted 93.7% and 88.9% | SK-OV-3 ovarian; 10 µM unless noted 114% and 106% | IGROV1 ovarian; 10 µM unless noted 100% and 109% | OVCAR-3 ovarian; 10 µM unless noted 79.8% and 57% | HS 578T breast; 10 µM unless noted 89.1% and 102% | NCI/ADR-RES ovarian 88% and 84.7%

COc1ccc2cc3[n+](cc2c1OC)CCc1cc2c(cc1-3)OCO2
inactive: SR leukemia; 10 µM unless noted 50% and 68.8% | RPMI-8226 leukemia; 10 µM unless noted 60.4% and 43.8% | OVCAR-8 ovarian; 10 µM unless noted 44.8% | OVCAR-5 ovarian; 10 µM unless noted 70.5% | OVCAR-4 ovarian; 10 µM unless noted 47.8% and 79.1% | SK-OV-3 ovarian; 10 µM unless noted 88.1% and 104% | IGROV1 ovarian; 10 µM unless noted 84.4% and 74.8% | OVCAR-3 ovarian; 10 µM unless noted 55.4% and 54.2% | HS 578T breast; 10 µM unless noted 79.6% and 73.5% | NCI/ADR-RES ovarian 99% and 101%

COc1cc(/C=N/Nc2nc3c([nH]2)c(=O)n(C)c(=O)n3C)ccc1O
inactive: SR leukemia; 10 µM unless noted 89% and 85.3% | RPMI-8226 leukemia; 10 µM unless noted 98.3% and 103% | OVCAR-8 ovarian; 10 µM unless noted 103% and 108% | OVCAR-5 ovarian; 10 µM unless noted 107% and 111% | OVCAR-4 ovarian; 10 µM unless noted 108% | SK-OV-3 ovarian; 10 µM unless noted 104% and 109% | IGROV1 ovarian; 10 µM unless noted 110% and 124% | OVCAR-3 ovarian; 10 µM unless noted 122% and 110% | HS 578T breast; 10 µM unless noted 118% and 103% | NCI/ADR-RES ovarian 109% and 111%

Cc1cc(=O)[nH]c(O)c1C#N
inactive: SR leukemia; 10 µM unless noted 94.8% and 122% | RPMI-8226 leukemia; 10 µM unless noted 119% and 332% | OVCAR-8 ovarian; 10 µM unless noted 105% and 101% | OVCAR-5 ovarian; 10 µM unless noted 93.7% and 90% | OVCAR-4 ovarian; 10 µM unless noted 99.8% and 104% | SK-OV-3 ovarian; 10 µM unless noted 105% and 96.2% | IGROV1 ovarian; 10 µM unless noted 100% | OVCAR-3 ovarian; 10 µM unless noted 112% | HS 578T breast; 10 µM unless noted 120% and 109% | NCI/ADR-RES ovarian 106% and 105%

CC12CCC(CC1)C(C)(C)O2
inactive: SR leukemia; 10 µM unless noted 88.8% | RPMI-8226 leukemia; 10 µM unless noted 103% | OVCAR-8 ovarian; 10 µM unless noted 111% | OVCAR-5 ovarian; 10 µM unless noted 94.3% | OVCAR-4 ovarian; 10 µM unless noted 113% | SK-OV-3 ovarian; 10 µM unless noted 104% | IGROV1 ovarian; 10 µM unless noted 103% | OVCAR-3 ovarian; 10 µM unless noted 121% | HS 578T breast; 10 µM unless noted 102% | NCI/ADR-RES ovarian 108%
